Potency data for eleven molecules are collected here from PubChem BioAssay (NCATS).

The structures appear in SMILES notation. Inconclusive results are not listed. Where a call stands in place of a potency, no number is given. Active and inactive are the calls of the source. Calls follow the shape of the dose curve; as a rule, active = well fitted inhibition curve with a large enough effect; inconclusive = small, poorly fitted or top-dose-only effect; inactive = flat fitted curve, though single readings scatter.

Sequence of Calcium and integrin-binding protein 1 (Homo sapiens) (Q99828 whole entry, looked up): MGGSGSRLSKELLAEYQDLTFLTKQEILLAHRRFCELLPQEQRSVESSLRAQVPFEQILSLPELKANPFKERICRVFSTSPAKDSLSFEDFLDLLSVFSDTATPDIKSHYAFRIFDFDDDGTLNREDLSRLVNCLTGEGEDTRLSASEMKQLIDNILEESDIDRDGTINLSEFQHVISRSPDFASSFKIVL

For the assay, the target named is Calcium and integrin-binding protein 1 (Homo sapiens) (UniProt Q99828). As to the kind of experiment: Primary qHTS for Identification of Calcium Integrin Binding Protein 1 (CIB1) Competitor (AID 1508620).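 Also: GST tagged CIB1 binding a fluorescein labelled alphaIIb integrin peptide tracer; top concentration of the series differs between compounds.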 The following applies: CIB1-GST / FITC-alphaIIb peptide fluorescence polarization; series mostly up to 57.7 µM. The method, boiled down:
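CIB1-GST (1 uM final) and compound incubated 15 min at room temperature before adding FITC-alphaIIb peptide tracer (100 nM final). Competition for binding read by fluorescence polarization (ex 480, em 540) after another 15 min at room temperature.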
In the case of `O=C(CCCCc1ccc2ccccc2c1)C(F)(F)F`, the Potency result was “inactive”.
Then `C=CC(C)(CC/C=C(\C)CC/C=C(\C)CC(O)/C=C(\C)C(=O)O)O[C@@H]1O[C@H](CO)[C@@H](O)[C@H](O)[C@H]1O[C@@H]1O[C@H](CO)[C@@H](O)[C@H](O)[C@H]1O` (stereo partly specified), with “inactive”; and `COc1c2c(c(C)c3c1C(=O)OC3)OC1(C)CC(O)C3(O)C(C)(C)OC(=O)CCC3(C)C1C2` (stereo unspecified), with “inactive”.
Then `CC1(C)NC2N(C1=O)c1ccccc1C2(O)CC(C(=O)O)n1cnc2ccccc2c1=O` (stereo unspecified), with “inactive”.
Then `CC(C)(C)NCC(O)COc1cccc2c1CCCC2=O` (stereo unspecified), with “inactive”.
As to `CNC(=O)O[C@H]1COc2ccc(N3CCN(C4COC4)CC3)cc2[C@@H]1NC(=O)c1ccc(F)cc1`, the Potency entry was “inactive”.
The entry for `CC(=O)O[C@H]1C[C@@H]2[C@]3(CC[C@]4(C)[C@@H](C5(C)CCC(C(C)(C)O)O5)[C@@H](O)C[C@@]24C)C[C@@]32CC[C@H](O[C@@H]3OC[C@@H](O)[C@H](O)[C@H]3O)C(C)(C)[C@H]12` (stereo partly specified) is “inactive”; for `COc1ccc(/C=C/C(=O)O[C@@H]2[C@@H](OC(C)=O)[C@@H](OC(C)=O)[C@H](O[C@H]3[C@@H]4C=CO[C@@H](O[C@@H]5O[C@H](CO)[C@@H](O)[C@H](O)[C@H]5O)[C@@H]4[C@@]4(CO)O[C@@H]34)O[C@H]2C)cc1O` it is “inactive”.
Then `O=C(C1CC1)N1CC[C@@H](Cc2n[nH]c(=O)n2-c2ccc(-c3ccc4occc4c3)cc2)C1`, with “inactive”.
The entry for `CC(C)CC(=O)n1cc(C(N)=O)c(=O)cc1C(O)c1ccccc1` (stereo unspecified) is “inactive”; for `CC(=O)NCCCCn1c2c(c3ccccc31)C(=O)NCC2` it is “inactive”.
